In PubChem BioAssay (NCATS):
Results filed as inconclusive are left out. Activity calls are given as the source filed them. Calls follow the shape of the dose curve; as a rule, active = well fitted curve in the direction sought with a large enough effect; inconclusive = small, poorly fitted or top-dose-only effect, or another doubt; inactive = no such curve, though single readings can be large; an effect the other way counts as inactive or inconclusive. *1 amine or outer side, *2 acyl side, *3 side chain or, on linkers, in order; H or OH if unused. Where a SMILES comes first, the peptide text is derived from it. [ ]: non-standard residue; d: D form. X4 = CC(C)=CCc1cc(C(O)C(N[*:1])C(=O)[*:2])ccc1O

Assays:
[1] = system: HaCat; test: Cytotoxic Profiling of Annotated Libraries Using Quantitative High-Throughput Screening (AID 1296008); conditions: Five cell lines viability, CellTiter-Glo ATP luminescence, 48-72 h; max response: stronger effect = lower value; also: nearly all actives have a fitted effect of over 60% in size; also: potency is read from the fitted curve at half-maximal effect; as to max response: % is scaled to controls: 0 for no effect and ±100 for the full control effect
Outline: (§1)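 Cells exposed to compounds for 48 or 72 hr at 37 degrees Celsius. Viability read as ATP-coupled luminescence with CellTiter-Glo after 10 min at room temperature.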

[2] = system: KB-3-1; test: as above; conditions: Five cell lines viability, CellTiter-Glo ATP luminescence, 48-72 h; max response: stronger effect = lower value
Outline: as §1

[3] = system: NIH3T3; test: as above; conditions: Five cell lines viability, CellTiter-Glo ATP luminescence, 48-72 h; max response: stronger effect = lower value
Outline: as §1

[4] = system: NIH3T3; test: qHTS assay to identify novel small-molecules to repurpose for Merkel cell carcinoma treatment (AID 1296009); conditions: MCC and control cell lines, CellTiter-Glo viability, 72 h; at 44.8 µM (top of the series) unless noted; also: nearly all actives have a fitted effect of over 60% in size
Outline: (§2)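 Cells were incubated with compound for 72 hr at 37 degree celsius before CellTiter-Glo addition. Luminescence was normalized with no-cell wells as full cytotoxicity and DMSO as baseline.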

[5] = system: C33A; test: Primary qHTS to identify gynecologic anti-cancer compounds using libraries of approved drugs and bioactive compounds (AID 1345084); conditions: Gynecologic cancer cell panel viability, ATPlite luminescence, 48 h; series mostly up to 57.5 µM; also: nearly all actives have a fitted effect of over 55% in size; also: potency is read from the fitted curve at half-maximal effect; as to activity change, negative = cytotoxicity: % is scaled to controls: 0 for no effect and ±100 for the full control effect
Outline: (§3)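 Cells, 1,000 per well, were allowed to settle for 16 h at 37 C before compound addition. Five concentrations were tested for 48 h, and viability was read by ATPlite luminescence after 15 min at room temperature.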

[6] = system: CAOV3; test: as above; conditions: Gynecologic cancer cell panel viability, ATPlite luminescence, 48 h; series mostly up to 57.5 µM
Outline: as §3

[7] = system: CASKI; test: as above; conditions: Gynecologic cancer cell panel viability, ATPlite luminescence, 48 h; series mostly up to 57.5 µM
Outline: as §3

[8] = system: Es-2; test: as above; conditions: Gynecologic cancer cell panel viability, ATPlite luminescence, 48 h; series mostly up to 57.5 µM
Outline: as §3

[9] = system: HeLa; test: as above; conditions: Gynecologic cancer cell panel viability, ATPlite luminescence, 48 h; series mostly up to 57.5 µM
Outline: as §3

[10] = system: Hek293T; test: as above; conditions: Gynecologic cancer cell panel viability, ATPlite luminescence, 48 h, control line for the selectivity index; series mostly up to 57.5 µM
Outline: as §3

[11] = system: JEG-3; test: as above; conditions: Gynecologic cancer cell panel viability, ATPlite luminescence, 48 h; series mostly up to 57.5 µM
Outline: as §3

[12] = system: OV90; test: as above; conditions: Gynecologic cancer cell panel viability, ATPlite luminescence, 48 h; series mostly up to 57.5 µM
Outline: as §3

[13] = system: HEK293T; test: qHTS assay to identify novel small-molecules to repurpose for Merkel cell carcinoma treatment (AID 1296009); conditions: MCC and control cell lines, CellTiter-Glo viability, 72 h; at 44.8 µM (top of the series) unless noted; also: nearly all actives have a fitted effect of over 60% in size
Outline: as §2

[14] = system: HACAT; test: as above; conditions: MCC and control cell lines, CellTiter-Glo viability, 72 h; series mostly up to 44.8 µM
Outline: as §2

CC(C)=CCc1cc(C(O)C2NC(=O)CNC(=O)C(Cc3c[nH]c4ccccc34)NC(=O)C3CCCN3C(=O)CNC(=O)C(C(C)C)NC(=O)CNC2=O)ccc1O (centres undefined) (cyclo(G[X4]GVGPW); configuration not given here)
inactive: max response [1] -16.9% | max response [2] 5.04% | outcome [3] | outcome [4] inactive [at 9.27 µM] | activity change, negative = cytotoxicity [5] 7.59% [at 11.6 µM] | activity change, negative = cytotoxicity [6] -21.2% [at 11.6 µM] | activity change, negative = cytotoxicity [7] -0.505% [at 11.6 µM] | activity change, negative = cytotoxicity [8] 0.641% [at 11.6 µM] | activity change, negative = cytotoxicity [9] 5.32% [at 11.6 µM] | activity change, negative = cytotoxicity [10] -0.92% [at 11.6 µM] | activity change, negative = cytotoxicity [11] 7.66% [at 11.6 µM] | activity change, negative = cytotoxicity [12] 5.8% [at 11.6 µM]

COc1cc(O)c2c(c1)C1=C[C@H](O)[C@@H](O)C[C@]1(C)OC2=O
inactive: max response [1] -2.92% | max response [2] 9.7% | outcome [3] | outcome [13] | outcome [4] | Potency [5] | Potency [6] | Potency [7] | Potency [8] | Potency [9] | Potency [10] | Potency [11] | Potency [12]

COC1=CC(=O)CC(C)C12Oc1cc(OC)cc(O)c1C2=O (centres undefined)
inactive: max response [1] 4.13% | outcome [2] | outcome [3] | outcome [4] | Potency [5] | Potency [6] | Potency [7] | Potency [8] | Potency [9] | Potency [10] | Potency [11] | Potency [12]

CC(=O)O[C@@H]1[C@@H](O)[C@H](C)O[C@@H](O[C@H]2[C@@H]3C=CO[C@@H](O[C@@H]4O[C@H](CO)[C@@H](O)[C@H](O)[C@H]4O)[C@@H]3[C@@]3(CO)O[C@@H]23)[C@@H]1OC(=O)/C=C/c1ccccc1
inactive: max response [1] -6.78% | max response [2] -1.35% | max response [3] -1.99% | Potency [5] | Potency [6] | Potency [7] | Potency [8] | Potency [9] | Potency [10] | Potency [11] | Potency [12]

CC(=O)OC1C(O)CC2(C)C(CCC(C)C23Cc2c(O)cc(CO)c(C=O)c2O3)C1(C)C (centres undefined)
inactive: max response [1] -3.73% | max response [2] 6.45% | outcome [3] | outcome [4] inactive [at 17.4 µM] | Potency [5] | Potency [6] | Potency [7] | Potency [8] | Potency [9] | Potency [10] | Potency [11] | Potency [12]

C=C(CCC1=C(C)[C@H]2[C@H](CC3[C@@H]4CC=C5C[C@@H](O)C[C@@H](O)[C@]5(C)C4[C@H](O)C[C@@]32C)O1)CO[C@@H]1O[C@H](CO)[C@@H](O)[C@H](O)[C@H]1O (some centres undefined)
active: Potency [1] 4.32 µM | Potency [2] 1.72 µM | Potency [5] 1.26 µM | Potency [6] 3.55 µM | Potency [7] 3.16 µM | Potency [8] 3.16 µM | Potency [9] 3.16 µM | Potency [10] 3.16 µM
inactive: max response [3] 0.743%

N[C@H]1Cc2ccccc2N(O)C1=O
inactive: max response [1] -0.256% | max response [2] -13.7% | max response [3] -9.2% | Potency [5] | Potency [6] | Potency [7] | Potency [8] | Potency [9] | Potency [10] | Potency [11]

O=S(=O)(c1ccccc1)c1cnc2c(N3CCNCC3)cccc2c1
inactive: outcome [1] | max response [2] 0.14% | max response [3] -14.1% | Potency [14] | Potency [6] | Potency [7] | Potency [8] | Potency [9] | Potency [10]

O=C(OC1C=C(CO)C2C(OC3OC(CO)C(O)C(O)C3O)OC=CC12)c1ccc(O)cc1 (centres undefined)
inactive: max response [1] -13.5% | outcome [2] | outcome [3] | outcome [4] inactive [at 17.4 µM] | Potency [5] | Potency [6] | Potency [7] | Potency [8] | Potency [9] | Potency [10] | Potency [11] | Potency [12]

CN[C@H](CC(C)C)C(=O)N[C@H]1C(=O)N[C@@H](CC(N)=O)C(=O)N[C@H]2C(=O)N[C@H]3C(=O)N[C@H](C(=O)N[C@H](C(=O)O)c4cc(O)cc(O)c4-c4cc3ccc4O)[C@H](O[C@H]3C[C@](C)(N)[C@@H](O)[C@H](C)O3)c3ccc(c(Cl)c3)Oc3cc2cc(c3O[C@@H]2O[C@H](CO)[C@@H](O)[C@H](O)[C@H]2O[C@H]2C[C@](C)(NCc3ccc(-c4ccc(Cl)cc4)cc3)[C@@H](O)[C@H](C)O2)Oc2ccc(cc2Cl)[C@H]1O
inactive: max response [1] -0.936% | outcome [2] | max response [3] 1.69% | Potency [5] | Potency [6] | Potency [7] | Potency [8] | Potency [9] | Potency [10] | Potency [11]

Cc1noc(=O)c2ccc(NC(=O)C(O)(CC(C)(C)c3cccc4c3OCC4)C(F)(F)F)cc12 (centres undefined)
inactive: outcome [1] | outcome [2] | max response [3] -1.29% | Potency [14] | Potency [5] | Potency [7] | Potency [8] | Potency [9] | Potency [10] | Potency [11] | Potency [12]

Cn1nnc(-c2ccc(-c3ccc(N4C[C@H](CO)OC4=O)cc3F)cn2)n1
inactive: max response [1] -5.65% | max response [2] -14% | outcome [3] | outcome [4] | Potency [5] | Potency [6] | Potency [7] | Potency [8] | Potency [9] | Potency [10] | Potency [11] | Potency [12]

Cc1cc(C)c(CNC(=O)c2cc(-c3ccc(CN4CCOCC4)cc3)cc3c2cnn3C2CCCC2)c(=O)[nH]1
inactive: outcome [1] | max response [2] 8.22% | max response [3] -0.531% | Potency [14] | Potency [5] | Potency [7] | Potency [8] | Potency [9] | Potency [10] | Potency [11] | Potency [12]
